Test results reported in PubChem BioAssay (EPA / NIEHS).
Values joined by “and” are separate entries in the source; they are usually repeats but may differ in a detail not shown here. Equal values may be shown once. Results filed as inconclusive are left out. Where a structure was tested more than once in an assay, its records may differ in their call. Active and inactive are the calls of the source. The calls were made as follows, unless noted: active = hit-call score of the fitted dose curve at least 0.9, where 1 is the maximum; inconclusive = response in the unintended direction; inactive = score below 0.9. Peptide text beside a SMILES is read from it.

Columns and labels:
[1] = CCTE_Deisenroth_AIME_384WELL_CTox_Active: Cytotoxicity Assessment (CTOX) in CCTE's 384-well Estrogen Receptor Transactivation Assay with AIME metabolic competence (metabolism positive), Deisenroth Lab (AID 2284037);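 also: chemicals first conditioned 2 h by alginate-bound induced rat liver S9 before cells; activity means signal loss indicating cell death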
Procedure, shortened: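 Cytotoxicity in VM7Luc4E2 breast cells, 24 hour, measured as protease-substrate fluorescence loss, after 2-hour metabolic conditioning with induced rat hepatic S9 in alginate microspheres. Concentrations 0.002 - 200 uM, 10 points, bidirectional fitting.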

[2] = target: Estrogen receptor (Homo sapiens) (UniProt P03372); assay: CCTE_Deisenroth_AIME_384WELL_LUC_Inactive: CCTE's 384-well Estrogen Receptor Transactivation Assay without AIME metabolic competence (ERTA luciferase; metabolism negative), Deisenroth Lab (AID 2284038);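 also: VM7Luc4E2 breast cells given medium preincubated 2 h with S9-free microspheres; hits raise estrogen receptor luciferase signal so potencies reflect agonists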
Procedure, shortened: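 Metabolism-negative mode: chemicals (10-point, 0.002–200 uM) held 2 h with alginate-water microspheres, then conditioned medium applied to VM7Luc4E2 cells for 24 h. Luciferase induction referenced to 17beta-estradiol.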

[3] = CCTE_Shafer_MEA_dev_active_electrodes_number: CCTE's Neural Network Formation Assay for Number of Active Electrodes, Shafer Lab (AID 2284040);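 as to AC50: potency for loss of active electrodes versus DMSO so lower counts are hits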
Procedure, shortened: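 Primary rat cortical neurons on 16-electrode MEA wells, exposed from day 0 through day 12 with compound renewed at DIV 5 and 9 feeds. Active electrodes (mean firing ≥5 spikes/min) counted at DIV 5, 7, 9, 12; trapezoidal AUC across days, loss-of-signal versus DMSO.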

[4] = target: Estrogen receptor (Homo sapiens) (UniProt P03372); assay: CCTE_Deisenroth_AIME_384WELL_LUC_Shift: CCTE's 384-well Estrogen Receptor Transactivation Assay with AIME metabolic competence data shift (ERTA luciferase; difference in metabolism positive and negative), Deisenroth Lab (AID 2284041; active = hit-call score of the fitted dose curve at least 0.9, where 1 is the maximum; inactive = score below 0.9;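 also: shift is response with S9 minus without S9 so positive means metabolism raised ER signal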)
Procedure, shortened: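 Test chemicals (0.002–200 uM, 10-point) were pre-incubated 2 h with alginate microspheres containing phenobarbital/beta-naphthoflavone-induced male Sprague Dawley rat liver S9 or water, then medium was transferred to VM7Luc4E2 cells for 24 h luciferase readout; shift = S9-positive minus S9-negative normalized response.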

[5] = CCTE_Shafer_MEA_dev_burst_rate: CCTE's Neural Network Formation Assay for Burst Rate, Shafer Lab (AID 2284042; active = hit-call score of the fitted dose curve at least 0.9, where 1 is the maximum; inactive = score below 0.9)
Procedure, shortened: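 Exposure ran continuously over 12 days of network development in rat cortical cultures, with compound refreshed during full media changes on DIV 5 and 9. Single-electrode bursts per recording time, well-mean over active electrodes, trapezoidal AUC across days 5–12, fitted downward relative to DMSO.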

[6] = CCTE_Shafer_MEA_dev_per_burst_interspike_interval: CCTE's Neural Network Formation Assay for Burst Interspike Interval, Shafer Lab (AID 2284044; active = hit-call score of the fitted dose curve at least 0.9, where 1 is the maximum; inactive = score below 0.9;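 also: mean spike spacing inside bursts as AUC over recordings on days 5 7 9 12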;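 as to AC50: potency for a decrease of within-burst interspike interval below DMSO level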)
Procedure, shortened: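 Spontaneous activity of maturing rat cortical networks is recorded on DIV 5, 7, 9 and 12 under chronic compound exposure beginning at plating. Endpoint: burst interspike interval well-mean, collapsed into trapezoidal AUC and fitted in the negative direction relative to DMSO.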

[7] = CCTE_Shafer_MEA_dev_burst_duration_mean: CCTE's Neural Network Formation Assay for Mean Burst Duration, Shafer Lab (AID 2284045; active = hit-call score of the fitted dose curve at least 0.9, where 1 is the maximum; inactive = score below 0.9;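 as to AC50: curve fitted for loss meaning shorter burst duration than DMSO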)
Procedure, shortened: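 Read-out: average first-to-last-spike interval within single-electrode bursts, averaged over bursting electrodes per well, then summarised as area under the curve across days 5, 7, 9 and 12. Developing rat cortical networks were exposed from day 0.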

[8] = CCTE_Shafer_MEA_dev_interburst_interval_mean: CCTE's Neural Network Formation Assay for Mean Interburst Interval, Shafer Lab (AID 2284046; active = hit-call score of the fitted dose curve at least 0.9, where 1 is the maximum; inactive = score below 0.9;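 also: well-mean interburst interval of bursting electrodes as AUC over four recording days; curve fitted for decrease in interburst interval relative to DMSO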)
Procedure, shortened: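 Primary rat cortical neurons on PEI-coated 48-well MEA plates (laminin added with cells at plating) (16 electrodes/well), exposed from plating day 0 with renewal at DIV 5 and 9. Mean inter-burst interval averaged over bursting electrodes, AUC across days 5, 7, 9, 12; DMSO baseline.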

[9] = CCTE_Shafer_MEA_dev_inter_network_spike_interval_mean: CCTE's Neural Network Formation Assay for Mean Inter-network Spike Interval, Shafer Lab (AID 2284047; active = hit-call score of the fitted dose curve at least 0.9, where 1 is the maximum; inactive = score below 0.9)
Procedure, shortened: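 Mean time between consecutive network-spike peaks, recorded extracellularly (adaptive spike detection) on DIV 5, 7, 9 and 12, summarized as trapezoidal AUC. Rat cortical cultures on MEAs dosed continuously days 0–12, re-dosed at feeds; loss-of-signal fit relative to DMSO.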

[10] = CCTE_Shafer_MEA_dev_bursting_electrodes_number: CCTE's Neural Network Formation Assay for Number of Bursting Electrodes, Shafer Lab (AID 2284043);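 as to AC50: potency is for loss of bursting electrodes relative to DMSO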
Procedure, shortened: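 Read-out is the per-well number of electrodes bursting at least once every 2 minutes, recorded on days 5, 7, 9 and 12 and collapsed by trapezoidal area under the curve. Cultures were primary rat cortical neurons on MEA plates, treated continuously from plating.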

Sequence of Estrogen receptor (Homo sapiens) (P03372 whole entry, looked up): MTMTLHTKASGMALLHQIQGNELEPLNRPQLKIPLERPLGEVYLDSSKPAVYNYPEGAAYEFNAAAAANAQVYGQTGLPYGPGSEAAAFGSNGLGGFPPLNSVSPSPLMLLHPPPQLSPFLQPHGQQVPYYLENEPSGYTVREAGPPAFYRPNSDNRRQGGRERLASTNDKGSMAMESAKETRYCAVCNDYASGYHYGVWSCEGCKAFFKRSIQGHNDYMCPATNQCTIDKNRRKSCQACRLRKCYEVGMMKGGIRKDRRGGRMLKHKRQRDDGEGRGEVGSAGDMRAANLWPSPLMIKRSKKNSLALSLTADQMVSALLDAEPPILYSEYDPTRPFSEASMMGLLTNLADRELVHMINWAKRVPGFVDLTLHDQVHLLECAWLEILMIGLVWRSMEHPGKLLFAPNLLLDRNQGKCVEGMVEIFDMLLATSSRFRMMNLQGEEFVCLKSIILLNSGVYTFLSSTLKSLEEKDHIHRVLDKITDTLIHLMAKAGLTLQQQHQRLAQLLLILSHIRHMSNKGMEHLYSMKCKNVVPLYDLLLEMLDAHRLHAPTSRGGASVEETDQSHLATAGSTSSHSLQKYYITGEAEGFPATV

COC(=O)[C@H](Cc1ccccc1)NC(=O)[C@@H](N)CC(=O)O (H-Asp-Phe-OMe)
outcome [1]: inactive | outcome [2]: inactive | outcome [3]: inactive | outcome [4]: inactive | outcome [5]: inactive | outcome [6]: inactive | outcome [7]: inactive | outcome [8]: inactive | outcome [9]: inactive

C=C1C[C@H]2[C@@H]3C=C(C)C4=CC(=O)CC[C@]4(C)[C@H]3CC[C@]2(C)[C@@]1(OC(C)=O)C(C)=O
outcome [1]: inactive | outcome [2]: inactive | outcome [4]: inactive

C=C(C)C1CC=C(C)CC1 (centres undefined)
outcome [1]: inactive | outcome [2]: inactive | outcome [4]: inactive

C=C[C@@]1(C)CC(=O)[C@]2(O)[C@@]3(C)[C@@H](O)CCC(C)(C)[C@@H]3[C@H](O)[C@H](OC(C)=O)[C@@]2(C)O1
AC50 [1]: 19.8 µM (active) | outcome [2]: inactive | outcome [4]: inactive

CCCCC/C=C\C/C=C\CCCCCCCC(=O)O
outcome [1]: inactive | outcome [2]: inactive | outcome [4]: inactive

CCCCNS(=O)(=O)c1ccccc1
outcome [1]: inactive | outcome [2]: inactive | outcome [3]: inactive | outcome [4]: inactive | outcome [5]: inactive | outcome [10]: inactive | outcome [6]: inactive | outcome [7]: inactive | outcome [8]: inactive | outcome [9]: inactive

Nc1ccc(C(=O)O)cc1
outcome [1]: inactive | outcome [2]: inactive | outcome [4]: inactive

O=C(O)/C=C/c1ccccc1
outcome [1]: inactive | outcome [2]: inactive | outcome [4]: inactive

C=CCOC(=O)c1ccc(C(=O)OCC=C)c(C(=O)OCC=C)c1
outcome [1]: inactive | outcome [2]: inactive | outcome [4]: inactive

CCCCCCCCCC(C)=O
outcome [1]: inactive | outcome [2]: inactive | outcome [4]: inactive

CCCCCC[C@@H](O)C/C=C\CCCCCCCC(=O)OCC(O)CO (some centres undefined)
outcome [1]: inactive | outcome [2]: inactive | outcome [4]: inactive

O=S(=O)(O)c1ccc(N=Nc2c(O)ccc3ccccc23)cc1
AC50 [1]: 71.3 µM (active) | outcome [2]: inactive | outcome [4]: inactive

CCCCCCCCCCCCc1ccc(O)cc1
AC50 [1]: 72.1 µM (active) | AC50 [2]: 1.01 µM (active) | outcome [4]: inactive

C[Si](C)(C)N[Si](C)(C)C
outcome [1]: inactive | outcome [2]: inactive | outcome [4]: inactive

O=C(O)CCC(=O)O
outcome [1]: inactive | outcome [2]: inactive | outcome [4]: inactive

CCCC(CC)c1ccccc1 (centres undefined)
outcome [1]: inactive | outcome [2]: inactive | outcome [4]: inactive

Cc1ccc([N+](=O)[O-])cc1N
outcome [1]: inactive | outcome [2]: inactive | outcome [4]: inactive

CC1=NN(c2ccc(S(=O)(=O)O)cc2)C(=O)C1N=Nc1ccccc1 (centres undefined)
AC50 [1]: 159 µM (active) | outcome [2]: inactive | outcome [4]: inactive

O=C(O)C1CCC(C(=O)O)CC1 (centres undefined)
outcome [1]: inactive | outcome [2]: inactive | outcome [4]: inactive

CCCCCCOc1ccc(N)cc1
outcome [1]: inactive | AC50 [2]: 53.9 µM (active) | AC50 [4]: 42.7 µM (active)

C/C=C/C=C/CCCCCCCO
outcome [1]: inactive | outcome [2]: inactive | outcome [4]: inactive

CCCCCC(=O)OCC
outcome [1]: inactive | outcome [2]: inactive | outcome [4]: inactive

N#Cc1ccc(C(c2ccc(C#N)cc2)n2cncn2)cc1
outcome [1]: inactive | outcome [2]: inactive | outcome [4]: inactive

CC(C)c1cc(C(C)C)cc(C(C)C)c1
outcome [1]: inactive | outcome [2]: inactive | outcome [4]: inactive

CC(CCC(=O)O)(c1ccc(O)cc1)c1ccc(O)cc1
outcome [1]: inactive | AC50 [2]: 71.4 µM (active) | AC50 [4]: 20.7 µM (active)

CC1(C)[C@@H]2CC[C@@]1(C)C(=O)C2
outcome [2]: inactive | outcome [4]: inactive

Cc1noc(NS(=O)(=O)c2ccc(N)cc2)c1C
outcome [5]: inactive | outcome [10]: inactive | outcome [6]: inactive | AC50 [7]: 24.1 µM (active) | outcome [8]: inactive | outcome [9]: inactive

Cc1c(C(=O)c2c[nH]n(C)c2=O)ccc(S(C)(=O)=O)c1C1=NOCC1
outcome [3]: inactive | outcome [5]: inactive | outcome [10]: inactive | outcome [6]: inactive | outcome [7]: inactive | outcome [8]: inactive | outcome [9]: inactive

O=C(O)CC(C(=O)O)S(=O)(=O)O (centres undefined)
outcome [2]: inactive | outcome [4]: inactive

CO[Si](C)(C)OC
outcome [2]: inactive | outcome [4]: inactive

O=C(Nc1ccccc1)c1cc(Cl)ccc1O
AC50 [1]: 33.4 µM (active) | outcome [2]: inactive | outcome [4]: inactive

CC(=O)/C=C/C1C(C)=CCCC1(C)C (centres undefined)
outcome [2]: inactive | outcome [4]: inactive

COC(=O)c1ccccc1C
outcome [2]: inactive | outcome [4]: inactive

CCCCNC(=S)NCCCC
outcome [2]: inactive | outcome [4]: inactive

CCCCCCCCCC[N+](C)(CCCCCCCCCC)CCC[Si](OC)(OC)OC
AC50 [1]: 49.4 µM (active) | outcome [4]: inactive

O=C(O)c1cc(O)c2ccccc2c1O
AC50 [1]: 34.5 µM (active) | outcome [4]: inactive

O=C(Oc1ccccc1)c1ccccc1O
outcome [1]: inactive | AC50 [2]: 53.4 µM (active) | AC50 [4]: 38.4 µM (active)

CCCCCCCCC(CO)CCCCCC (centres undefined)
outcome [2]: inactive | outcome [4]: inactive

O=c1c(O)c(-c2ccc(O)cc2O)oc2cc(O)cc(O)c12
AC50 [1]: 100 µM (active) | AC50 [2]: 109 µM (active) | outcome [4]: inactive

O=C(O)c1ccc2c(c1)C(=O)OC2=O
outcome [2]: inactive | outcome [4]: inactive

CCOC(=O)C1=NOC(c2ccccc2)(c2ccccc2)C1
outcome [2]: inactive | outcome [4]: inactive

CCCCCCCCCCCCCCCCCCOS(=O)(=O)O
outcome [1]: inactive | outcome [2]: inactive | outcome [4]: inactive

CCC(C)(O)CCCC(C)C (centres undefined)
outcome [2]: inactive | AC50 [4]: 67.7 µM (active)

C[N+](C)(C)CCCNS(=O)(=O)C(F)(F)C(F)(F)C(F)(F)C(F)(F)C(F)(F)C(F)(F)C(F)(F)C(F)(F)F
AC50 [3]: 1.13 µM (active) and 1.65 µM (active) | outcome [5]: inactive | AC50 [10]: 1.55 µM (active) and 4.37 µM (active) | AC50 [6]: 2.98 µM (active) | outcome [6]: inactive | outcome [7]: inactive | AC50 [8]: 2.43 µM (active) and 4.96 µM (active) | outcome [9]: inactive

CCCCCCCCCCCCCC(=O)OC(C)C
outcome [2]: inactive | outcome [4]: inactive

CC(C)(C)NC(=O)[C@H]1CC[C@H]2[C@@H]3CC[C@H]4NC(=O)C=C[C@]4(C)[C@H]3CC[C@]12C
outcome [4]: inactive

CCCCNS(=O)(=O)c1ccc(C)cc1
outcome [2]: inactive | AC50 [4]: 0.0002 µM (active)

CC(C)(C)N
outcome [2]: inactive | outcome [4]: inactive

CC(=O)OCc1ccccc1
outcome [2]: inactive | outcome [4]: inactive

CCC1COC(=O)O1 (centres undefined)
outcome [1]: inactive | outcome [2]: inactive | outcome [4]: inactive

CC(C)=CCCC(C)=CC#N
outcome [2]: inactive | outcome [4]: inactive
